Bioassay records deposited in PubChem BioAssay by National Center for Advancing Translational Sciences (NCATS).
Luc counter: Kinase-Glo luciferase inhibition (counter-screen); Q27757; AID 1379; 0.28% of 200,000 active; Potency, µM (highest dose often 38.3 µM), hits mostly inhibitors; Kinase-Glo luciferase, ATP luminescence, 8 min; note: nearly all actives have a fitted effect of over 60% in size
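Kinase-Glo luciferase light output from ATP and luciferin was measured with 10 uM ATP, within the enzyme's linear range. Buffer: 50 mM imidazole pH 7.2, 50 mM KCl, 7 mM MgCl2, 0.01% Tween 20, 0.05% BSA; luminescence read after 8 min at ambient temperature.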
ELG1 genotox: inducers of genotoxicity in HEK293T ELG1-luciferase cells; HEK293T ELG1-luciferase reporter, luminescence, 16 h; Potency, µM (series often up to 46 µM), usual class: activators; 1.3% of 330,000 active; AID 504466; note: nearly all actives have a fitted effect of over 60% in size
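16 hr compound incubation (37 °C, 5% CO2) of HEK293T cells carrying luciferase-tagged ELG1; luciferase then measured by ONE-Glo luminescence after 30 min at RT.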
NPC1 promoter act: activates the NPC1 promoter. Huh7 NPC1 promoter luciferase reporter, 24 h. Potency, µM (series often up to 9.22 µM), actives largely listed as activators. 2.4% of 320,000 active. AID 485313; note: nearly all actives have a fitted effect of over 60% in size
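Quantitative HTS used a cell-based reporter: Huh7 cells stably bearing the NPC1 promoter upstream of luciferase were treated with compounds for 24 h, and promoter activation was read as luminescence.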
SMN2 splice up: enhancers of SMN2 splice variant expression | AID 1458 | HEK293 SMN2-luciferase splicing reporter, luminescence, 30-36 h | 2.8% of 210,000 active | Potency, µM (doses to about 46.1 µM), usual class: activators; note: nearly all actives have a fitted effect of over 55% in size
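qHTS luciferase splicing reporter: luminescence rises when SMN2 exon 7 is included in transfected HEK293 cells. Compound exposure lasted 30-36 h at 37C, with 4.5 mM final sodium butyrate as control, followed by a ONE-Glo read.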
FLuc counter: counter-screen for miR-21 project: firefly luciferase inhibitors or activators; 6.9% of 360,000 active; purified FLuc, Km substrates, luminescence inhibition; Potency, µM (titrated, usually from 57.5 µM), most hits filed as inhibitors; note: nearly all actives have a fitted effect of over 55% in size
Target sequence (P08659 whole entry, looked up): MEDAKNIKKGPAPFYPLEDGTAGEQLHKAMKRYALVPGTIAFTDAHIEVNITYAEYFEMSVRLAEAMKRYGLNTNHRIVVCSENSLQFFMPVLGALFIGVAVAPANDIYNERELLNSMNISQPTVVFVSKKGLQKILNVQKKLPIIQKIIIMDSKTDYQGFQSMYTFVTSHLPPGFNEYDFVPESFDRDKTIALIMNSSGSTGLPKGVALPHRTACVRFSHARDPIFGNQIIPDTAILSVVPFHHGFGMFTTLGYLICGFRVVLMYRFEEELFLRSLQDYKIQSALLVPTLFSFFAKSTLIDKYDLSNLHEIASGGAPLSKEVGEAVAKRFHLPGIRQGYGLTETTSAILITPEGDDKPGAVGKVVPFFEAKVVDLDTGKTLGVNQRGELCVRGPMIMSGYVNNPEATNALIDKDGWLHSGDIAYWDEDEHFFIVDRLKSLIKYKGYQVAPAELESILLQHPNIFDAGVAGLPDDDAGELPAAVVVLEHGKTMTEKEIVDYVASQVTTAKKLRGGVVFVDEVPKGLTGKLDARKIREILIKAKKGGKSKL
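Purified P. pyralis luciferase (10nM final) with 10uM D-luciferin and 10uM ATP (Km levels) in 50mM Tris acetate pH 7.5, 10mM Mg acetate, 0.01% Tween-20, 0.05% BSA; qHTS 6-point titration, ~60 µM downward; luminescence read.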
Rab9 promoter act: activates the Rab9 promoter; Potency, µM (titrated, usually from 9.22 µM), usual class: activators; Huh7 Rab9 promoter-luciferase reporter, luminescence, 24 h; AID 485297; 2.8% of 320,000 active; note: nearly all actives have a fitted effect of over 60% in size
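Stable Rab9-luc Huh7, 1500 cells/well, 2 h settle; cmpd in DMSO, 24 h, 37 °C/5% CO2; luciferase reagent 10 min RT; luminescence.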
Large screens that a line does not name were inactive. Sampled rows, rich in hits. Any-hit rate of the full collection: about 7.4%. Calls come from the whole dose curve; as a rule, active = well fitted curve in the direction sought with a large enough effect; inconclusive = small, poorly fitted or top-dose-only effect, or another doubt; inactive = no such curve, though single readings can be large; an effect the other way counts as inactive or inconclusive.

O=[N+]([O-])c1ccc(Oc2ccc(OCc3ccccc3)cc2)nc1	none (no result: Luc counter, SMN2 splice up)
CCC(CC)C(=O)Nc1cc(-c2cn3cccnc3n2)ccc1OC	none (no result: Luc counter, ELG1 genotox, NPC1 promoter act, SMN2 splice up, Rab9 promoter act)
O=c1c2cn[nH]c2[nH]c(=S)n1-c1ccccc1Cl	none (no result: Luc counter, SMN2 splice up)
Cn1c(CNc2ccccc2)nc2ccccc21	Luc counter inconclusive, ELG1 genotox inconclusive, NPC1 promoter act 4µM, SMN2 splice up 18µM, FLuc counter 19µM, Rab9 promoter act 3.2µM
O=C(CC(=O)c1cccc([N+](=O)[O-])c1)Nc1ccccc1Cl	FLuc counter 24µM
COc1cccc(OC)c1OCCCOc1ccc([N+](=O)[O-])cc1Cl	none
COc1ccc(/C=C(/C#N)C(=O)NC2CCCCC2)cc1Br	none
CN(C)S(=O)(=O)c1ccc(NC(=O)CSc2nnc(-c3ccco3)o2)cc1	none (no result: Luc counter, NPC1 promoter act, SMN2 splice up, FLuc counter, Rab9 promoter act)
O=C(NCCCCN1CCCC1)c1ccc(Cc2nc3ccccc3[nH]2)cc1	none (no result: ELG1 genotox, NPC1 promoter act, SMN2 splice up, FLuc counter, Rab9 promoter act)
CCOn1c(=O)c(-c2cc3ccccc3o2)[n+]([O-])c2ccccc21	ELG1 genotox inconclusive, NPC1 promoter act 3.55µM, SMN2 splice up 15.8µM, FLuc counter inconclusive, Rab9 promoter act 2.82µM
NC(=O)c1sc2nc(-c3cccnc3)ccc2c1N	FLuc counter inconclusive (no result: Luc counter, SMN2 splice up)
COc1ccc(C(=O)NCCNc2ccccc2[N+](=O)[O-])cc1	ELG1 genotox 11.6µM, NPC1 promoter act 1.58µM, SMN2 splice up 11.2µM, FLuc counter 4.78µM, Rab9 promoter act 0.631µM
COc1cccc(/C=N/Nc2ncnc3c2[nH]c2ccc(C)cc23)c1OC	FLuc counter 1.5µM (no result: Luc counter, SMN2 splice up)
CCc1ccc(-n2nc(C)c3c(C)cc(=O)n(CC(=O)NCc4ccc(C)cc4)c32)cc1	none (no result: Luc counter, ELG1 genotox, NPC1 promoter act, SMN2 splice up, Rab9 promoter act)
CCOc1ccccc1CNC(=O)CN1C(=O)CCn2nc(-c3cn(C)c4ccccc34)cc21	none (no result: Luc counter, ELG1 genotox, NPC1 promoter act, SMN2 splice up, Rab9 promoter act)
O=C(C[n+]1ccccc1)Nc1c(Cl)cc(Cl)cc1Cl	FLuc counter inconclusive, Rab9 promoter act inconclusive (no result: SMN2 splice up)
O=C(c1cc(-c2ccccc2O)on1)N1CCCCC1	SMN2 splice up 20µM, FLuc counter 8.49µM (no result: Luc counter, ELG1 genotox, NPC1 promoter act, Rab9 promoter act)
O=C(Nc1ccccc1C(=O)N/N=C/c1ccc(F)cc1)c1ccccc1Br	FLuc counter 6µM
O=C(NCc1ccco1)c1cccc(F)c1	none (no result: ELG1 genotox, NPC1 promoter act, Rab9 promoter act)
N/C(=N\OC(=O)c1cccc(F)c1)c1cccc([N+](=O)[O-])c1	ELG1 genotox inconclusive, FLuc counter 1.5µM (no result: Luc counter, SMN2 splice up)
CC(=O)Nc1ccc2c(c1)nc1n2CCSC1	none
O=C(CCN1C(=O)c2ccccc2C1=O)Nc1ccc(-c2nc3ccccc3o2)cc1	ELG1 genotox 1.5µM, NPC1 promoter act 2.2µM, SMN2 splice up 8.9µM, Rab9 promoter act 1.4µM
Cc1cc(C)c2c(N)c(C(=O)c3ccccc3)sc2n1	FLuc counter inconclusive (no result: Luc counter, SMN2 splice up)
CC(=O)Nc1nc(CC(=O)c2ccccc2)cs1	none
O=c1c(CCc2ccccc2)nc2cnc(N3CCNCC3)nc2n1Cc1ccc(F)cc1	none (no result: ELG1 genotox, NPC1 promoter act, FLuc counter, Rab9 promoter act)
Cc1cc(C(=O)N2CCN(S(=O)(=O)c3ccc(C)c(C)c3)CC2)no1	none (no result: Luc counter, SMN2 splice up)
O=C(Nc1ccc2c(c1)OCCO2)c1ccccc1F	Luc counter inconclusive, ELG1 genotox 1.84µM, NPC1 promoter act 0.794µM, SMN2 splice up 12.6µM, FLuc counter 3.38µM, Rab9 promoter act 0.562µM
O=C(N/N=C/c1ccc2c(c1)OCO2)c1cccs1	Luc counter 12.6µM, ELG1 genotox 7.31µM, NPC1 promoter act 1.26µM, SMN2 splice up 12.6µM, FLuc counter 3.38µM, Rab9 promoter act 1.26µM
O=C(NCCc1ccc(Cl)cc1)c1ccc(Br)s1	ELG1 genotox inconclusive, NPC1 promoter act 4µM, FLuc counter inconclusive, Rab9 promoter act 4.5µM (no result: Luc counter, SMN2 splice up)
COc1ccc(-c2nc3ccccc3o2)cc1NC(=O)c1ccc(OCC(C)C)cc1	none (no result: Luc counter, ELG1 genotox, NPC1 promoter act, Rab9 promoter act)
O=C(NCC1CCCO1)c1coc2nc3ccccc3nc12 (stereo not drawn)	FLuc counter 11µM
